Laboratory results: PubChem BioAssay AID1063 (University of Pittsburgh Molecular Library Screening Center, 2008)
The campaign covered roughly 200,000 compounds. About 18,000 (9%) were called active. Cut-off read from the data, not from the text of the source: active = inhibition above about 50%; inactive = the rest. What follows is part of a selection rich in actives, with near analogues and random picks from the rest.

Test: Leishmania major promastigote growth inhibition, primary screen (AID 1063);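 note: promastigotes grown with compound for 44 hours at 28 °C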
Conditions: Leishmania major promastigotes, resazurin fluorescence viability; at 10 µM; hits give high values
For `COc1ccc(CC(=O)NCc2nnc(SCC(=O)Nc3nccs3)n2C)cc1`, the inhibition was -3.12% (inactive). In the case of `Cc1ccc(-c2csc3nnc(SCC(=O)NCc4ccco4)n23)cc1`, the inhibition is reported as -1.56% (inactive). In the case of `Cc1ccc(C(=O)Cn2cccn2)cc1`, the inhibition is reported as -1.93% (inactive). For `Cc1nn(CC#N)c(=O)n1N(C)c1ncc(C(F)(F)F)cc1Cl`, the inhibition was -6.01% (inactive). In the case of `CC(CCc1ccccc1)NCC(O)c1cccc([N+](=O)[O-])c1` (stereo not drawn), the inhibition is reported as 59.5% (active). With `CCN(CC)S(=O)(=O)c1ccc(OC(C)C)c(N)c1` the inhibition was -4.13% (inactive). With `COc1ccc(-c2nn(-c3ccccc3)cc2/C=N/Nc2ccccn2)cc1OC` the inhibition was 27.8% (inactive). With `O=C(COC(=O)c1ccco1)NCc1ccc(Cl)cc1` the inhibition was -4.2% (inactive). With `CCC1CCCCN1C(=S)Nc1ccc(C(C)=O)cc1` (stereo not drawn) the inhibition was -8.59% (inactive). In the case of `CCN(CC)CCOc1ccc2c(c1)C(=NNC(=O)c1ccccn1)c1cc(OCCN(CC)CC)ccc1-2`, the inhibition is reported as 101% (active). With `CC(=O)Nc1ccc(S(=O)(=O)N2CCN(C3CCCCCCC3)CC2)cc1` the inhibition was -3.65% (inactive). For `CN(Cc1nc2ccc(F)cc2[nH]1)Cc1nc(CC2CC2)no1`, the inhibition was -4.94% (inactive). With `CN(C)c1ccc(C=C2C(=O)OC3(CCCC3)OC2=O)cc1` the inhibition was -3.55% (inactive). In the case of `O=C(O)CCCCCNc1ncnc2ccc(Br)cc12`, the inhibition is reported as -1.72% (inactive). For `C(=N\N1CCN(c2ccccn2)CC1)/C1=C(N2CCOCC2)C(=C/c2ccccc2)/CC1`, the inhibition was 15.2% (inactive). With `S=C(NCc1cccs1)Nc1ccc(Cl)cc1` the inhibition was 10.1% (inactive). In the case of `O=C(CSc1nc2ccccc2[nH]1)N/N=C/C=C\c1ccccc1[N+](=O)[O-]`, the inhibition is reported as 40.1% (inactive). With `O=C(COc1ccccc1F)NNC(=O)c1ccc(N2CCCCC2)c([N+](=O)[O-])c1` the inhibition was -1.27% (inactive). In the case of `Nc1cccc(CCc2nc3ccccc3[nH]2)c1`, the inhibition is reported as -2.96% (inactive). In the case of `O=C(CN1CCCCCC1)N1c2ccccc2Sc2ccc(C(F)(F)F)cc21`, the inhibition is reported as 46% (inactive). In the case of `CCCn1c(NC(=O)C23CC4CC(CC(O)(C4)C2)C3)nc2ccccc21`, the inhibition is reported as -1.31% (inactive). With `O=Cc1ccc(Oc2cccc(C(F)(F)F)c2)nc1` the inhibition was 6.6% (inactive). With `Cc1ccc(Cl)cc1NC(=O)COC(=O)CC(C)(C)C` the inhibition was 34.5% (inactive). With `Clc1cccc(N=C2NN=C(c3ccc4c(c3)OCCO4)CS2)c1` the inhibition was 4.41% (inactive). For `COc1ccccc1N(CC(=O)Nc1ccc(C(F)(F)F)cc1)S(C)(=O)=O`, the inhibition was 1.92% (inactive). For `OCCNCCCCOc1ccccc1F`, the inhibition was 19.1% (inactive). With `CN(C)CCOc1ccc(Cl)cc1C(C)(C)C` the inhibition was 6.15% (inactive). In the case of `O=C1C2C3C=CC(C3)C2C(=O)N1c1ccc(-c2nc3ccccc3c(=O)o2)cc1` (stereo not drawn), the inhibition is reported as -7% (inactive). For `COc1cc(C(=O)NCc2ccc(-n3cccc3)cc2)cc(OC)c1OC`, the inhibition was 23% (inactive). With `CCCCCNC(=O)c1cccnc1SCC(=O)Nc1ccccc1OC` the inhibition was 54% (active). With `CCN(CC)S(=O)(=O)c1ccc(N(C)Cc2cccc(OC)c2OC)nc1` the inhibition was 8.96% (inactive). In the case of `Cc1ccc2nc3n(c(=O)c2c1)CCC3`, the inhibition is reported as -7.48% (inactive). In the case of `O=C(CCl)N(Cc1cccc([N+](=O)[O-])c1)c1cccc(Cl)c1`, the inhibition is reported as 101% (active). For `O=C(Cn1c(N2CCN(C/C=C/c3ccccc3)CC2)nc2ccccc21)c1ccccc1`, the inhibition was 53.2% (active). In the case of `CCC(=O)Nc1nc2ccccc2n1Cc1ccccc1C`, the inhibition is reported as 97.5% (active). For `Cc1nn(-c2ccc([N+](=O)[O-])cc2)c(N)c1-c1ccccc1`, the inhibition was -4.1% (inactive). In the case of `Cc1ccc2nc(-c3ccc(NC(=O)c4cccnc4)cc3)oc2c1`, the inhibition is reported as -5.33% (inactive). In the case of `CCn1ccnc1CN(C)Cc1nc(-c2ccc3c(c2)OCO3)no1`, the inhibition is reported as 1.95% (inactive). In the case of `COc1ccc(/C=C/C(=O)Nc2cccnc2)cc1OC`, the inhibition is reported as -4.52% (inactive). With `COc1ccc(-c2nc3ccccc3n2CCC(C)C)cc1OC` the inhibition was 66.8% (active). In the case of `O=C1CC(=O)Nc2cc(S(=O)(=O)N3CCN(c4cccc(C(F)(F)F)c4)CC3)ccc2N1`, the inhibition is reported as -5.33% (inactive). With `COc1cc(OC)cc(C(=O)NCCSCc2ccco2)c1` the inhibition was -3.35% (inactive). For `COc1ccc(C)cc1NC(=O)Nc1ccccc1SC`, the inhibition was 10.1% (inactive). In the case of `CCC(C)NC(=O)CCCc1ccccc1` (stereo not drawn), the inhibition is reported as 13.2% (inactive). With `CCN(CC(=O)NCCc1ccccc1)S(=O)(=O)c1ccccc1` the inhibition was 5.3% (inactive). With `CCNS(=O)(=O)c1ccc(NC(=O)Nc2cccc(C(F)(F)F)c2)cc1` the inhibition was 31.4% (inactive). For `COc1ccc([N+](=O)[O-])cc1NC(=O)COC(=O)/C=C/c1ccco1`, the inhibition was -8.41% (inactive). In the case of `N/C(=N\OC(=O)CCCC(=O)O)c1ncc(C(F)(F)F)cc1Cl`, the inhibition is reported as -0.94% (inactive). With `COc1ccc(C2Nc3ccccc3C(=O)N2Cc2ccccc2)cc1Cn1nnc2ccccc21` (stereo not drawn) the inhibition was 97% (active). With `Cc1ccc(SC(C)C(=O)NCc2ccc(F)cc2)cc1` (stereo not drawn) the inhibition was -1.71% (inactive). For `CC(=O)Nc1ccc(S(=O)(=O)N(C)c2ccc(OCC(=O)OCC(=O)N3CCCCC3)cc2)cc1`, the inhibition was -6.69% (inactive). With `CCCCc1nc2ccccc2c(NC(=O)CN2CCN(C)CC2)c1CCC` the inhibition was 32.8% (inactive). With `COc1cccc(NC(=O)Cn2c3ccccc3c3nc4n(c(=O)c32)CCS4)c1` the inhibition was 1.79% (inactive). With `CCN(CC)CCNC(=O)c1ccc(NS(=O)(=O)c2ccc3c(c2)OCCO3)cc1` the inhibition was -8.8% (inactive). With `CCS(=O)(=O)c1ccc(C(=O)NC)c(Cl)c1Cl` the inhibition was 2.32% (inactive). In the case of `COC(=O)Cn1cc(/C=C/[N+](=O)[O-])c2ccccc21`, the inhibition is reported as 27.7% (inactive). With `c1ccc2c(c1)OCCOCCOCCO2` the inhibition was -1.98% (inactive). With `O=C(COc1ccc(Br)cc1F)NC1CCN(Cc2ccccc2)CC1` the inhibition was 93.2% (active). In the case of `CN(C)S(=O)(=O)c1cc(NC(=O)CN2C(=O)NC3(CCCc4ccccc43)C2=O)ccc1Cl` (stereo not drawn), the inhibition is reported as 57.4% (active). In the case of `NS(=O)(=O)c1ccc(Nc2nc(-c3ccccc3)cs2)cc1`, the inhibition is reported as 81.2% (active). In the case of `CCNS(=O)(=O)c1ccc(NC(=O)Nc2cccc(OC)c2)cc1`, the inhibition is reported as 3.37% (inactive). For `CCCCCCC(=O)Nc1nc(C)c(-c2csc(Nc3cc(Cl)ccc3OC)n2)s1`, the inhibition was 56.5% (active). In the case of `CCOC(=O)C1=C(C)NC(=O)NC1c1ccccc1` (stereo not drawn), the inhibition is reported as -1.3% (inactive). In the case of `COc1cc(C(=S)N2CCOCC2)ccc1O`, the inhibition is reported as -5.63% (inactive). In the case of `CN(C)/C=C(/C(=O)c1ccccc1)S(=O)(=O)c1ccc(Cl)cc1`, the inhibition is reported as -6.81% (inactive). With `Cc1ccc(NC(=O)Nc2ccc3oc(C)nc3c2)cc1` the inhibition was 2.15% (inactive). In the case of `COC(=O)c1cc2c(ccn2C)n1C`, the inhibition is reported as -2.26% (inactive). For `Cc1ccccc1CN1C[C@@H]2C[C@@H](c3ccc4nsnc4c3)N3CCC[C@@]23C1=O`, the inhibition was 78.4% (active). In the case of `COc1ccc(C(=O)Nc2sc(C)c(C)c2CN2CCOCC2)cc1`, the inhibition is reported as -3.61% (inactive). With `Cc1cc(C)c2c(n1)nn1c(N3CCOCC3)cc(C)nc21` the inhibition was 4.53% (inactive). For `COCCN(C(=S)Nc1ccccc1OC)C1CCN(C(C)C)CC1`, the inhibition was -1.11% (inactive). In the case of `COCCNC(=O)c1ccc(N2CCC3(CC2)OCCO3)c([N+](=O)[O-])c1`, the inhibition is reported as 73.7% (active). For `O=C(Nc1ccc(S(=O)(=O)N2CCc3ccccc3C2)cc1)c1ccccc1`, the inhibition was -4.05% (inactive). In the case of `Cc1[nH]n(-c2ccccc2)c(=O)c1/C=N/NC(=O)c1ccoc1C`, the inhibition is reported as 96.8% (active). In the case of `COc1cc(NC(=O)c2cccnc2SC)cc(OC)c1`, the inhibition is reported as 1.73% (inactive). In the case of `CCOc1ccccc1N1CCN(C(=O)COc2ccc3c(C)cc(=O)oc3c2)CC1`, the inhibition is reported as 43.7% (inactive). For `Cc1cc(C)nc(Nc2ncn[nH]2)n1`, the inhibition was -7.12% (inactive). In the case of `Cc1c(CN2CCC(CO)(CCOc3ccccc3)CC2)[nH]c2ccc(Cl)cc12`, the inhibition is reported as 100% (active). For `COCCNc1nc(-n2nc(C)cc2C)nc2sc3c(c12)CCCC3`, the inhibition was 64% (active). With `CCN(CCn1cccn1)Cc1nc(-c2ccc(C(=O)OC)cc2)no1` the inhibition was 5.81% (inactive). With `O=C(N/N=C/c1ccc([N+](=O)[O-])cc1)C(=O)N1CCCC1` the inhibition was -5.07% (inactive). For `CCN(CC)C(=O)N(CC)Cc1ccccc1`, the inhibition was 0.88% (inactive). For `CN(C)C(=O)c1nc2ccc(Cl)cn2c1CN1CCN(c2ncccn2)CC1`, the inhibition was 7.72% (inactive). With `O=C(O)/C=C/c1ccc(S(=O)(=O)N2CCCCCC2)cc1` the inhibition was -3.02% (inactive). In the case of `CCC(CC)NC(=O)CSc1nnc(-c2c[nH]c3ccccc23)o1`, the inhibition is reported as 6.71% (inactive). For `O=C(NNC(=O)C1C2CCC(C2)C1C(=O)O)c1ccc(Cl)cc1` (stereo not drawn), the inhibition was -5.41% (inactive). In the case of `O=C(CSc1ccc(C(F)(F)F)cc1[N+](=O)[O-])NCCOc1ccccc1`, the inhibition is reported as -4.83% (inactive). In the case of `Cc1ccc(C)c(-n2nnnc2SCC(=O)c2c(N)n(C)c(=O)n(C)c2=O)c1`, the inhibition is reported as -5.78% (inactive). For `CC(C)CCNC(=O)c1cccnc1Sc1ccccc1`, the inhibition was 32.8% (inactive). In the case of `CCOc1ccc(N(CC(=O)NCCc2ccc(OC)cc2)S(C)(=O)=O)cc1`, the inhibition is reported as -6.74% (inactive). In the case of `CCN(CC)c1ccc(/C=N/Nc2nc(C)cc(C)n2)c(O)c1`, the inhibition is reported as 99.8% (active). With `O=C(CSCc1ccc(Br)cc1)Nc1ccc(S(=O)(=O)N2CCCCCC2)cc1` the inhibition was 6.78% (inactive). In the case of `CCc1c(O)cc2n(c1=O)-c1ccccc1C2(C)C`, the inhibition is reported as 51.1% (active). In the case of `C/C(CCc1ccccc1)=N\NC(=O)c1ccc(CN2CCOCC2)cc1`, the inhibition is reported as -3.42% (inactive). In the case of `CCCCNS(=O)(=O)c1ccc(S(=O)(=O)n2cnc3ccccc32)cc1`, the inhibition is reported as -3.46% (inactive). For `O=C(NCc1ccc2c(c1)OCO2)c1ccc2c(c1)C(=O)N(CC1CCCO1)C2=O` (stereo not drawn), the inhibition was -1.97% (inactive). In the case of `O=C(CCN1C(=O)C2C3C=CC(C3)C2C1=O)Oc1ccc2ccccc2c1` (stereo not drawn), the inhibition is reported as 24% (inactive). For `S=C(c1ccc(-c2ccccc2)o1)N1CCCCC1`, the inhibition was 12.2% (inactive).
